# Data reported in ChEMBL document CHEMBL3988442, “University of Dundee, Small-Polar-MMV Screening Library” (2021).
# Screen size: about 69,000 compounds; about 950 (1.4%) showed an effect of 50% or more. The sample as a whole holds a higher share of strong results than the screen did.
# System: Mycobacterium tuberculosis
# Assay: Cornell M. t heat shock assay; further: in the data most compounds retested in dose-response had high values
# Format: functional, organism-based
# Design: dose or concentration left out as unconfirmed
row,Compound,Percent Effect [%]
1,CCOC1COC2(CCN(Cc3cccc(C#N)c3)CC2)C1.O=C(O)C(F)(F)F (stereo not drawn),-5.189
2,c1ncn(CC2CCCN2Cc2cn3ccsc3n2)n1 (stereo not drawn),-23.29
3,CC(C)N(C)Cc1cncc2c1CCN(C1CCOCC1)C2.Cl.Cl.Cl,21.63
4,Cc1cc2nc(C(C)C)cc(NCCc3cccn3C)n2n1,51.31
5,CN(C)C(C(=O)Nc1nccs1)c1c(F)cccc1Cl (stereo not drawn),71.6
6,CC(=O)N1N=C(c2ccccc2)OC1C(=O)NCCc1ccc(C)cc1 (stereo not drawn),30.4
7,Cc1nc(N2CCOCC2)nc2c1CCN(Cc1ccsc1)CC2.O=C(O)C(F)(F)F,3.426
8,Cl.O=C1N(Cc2cccc(Cl)c2)CCC12CCCNC2 (stereo not drawn),-6.247
9,Fc1ccccc1CN1CCC(c2noc(-c3ccccn3)n2)CC1,13.63
10,O[C@@H]1CN(c2nc3ccccc3s2)CC[C@H]1c1ccc2c(c1)OCO2,-12.43
11,CN(C)c1ccc(CN(CCCn2ccnc2)Cc2c[nH]cn2)cc1.O=C(O)CC(O)(CC(=O)O)C(=O)O,16.53
12,CC1c2ncc(Cn3cccn3)n2CCN1Cc1cccnc1.O=C(O)C(F)(F)F.O=C(O)C(F)(F)F (stereo not drawn),-18.15
13,Cc1cnc(CN2CCCCC2c2nc(-c3ccccc3)no2)cn1 (stereo not drawn),5.875
14,COc1ccccc1CN1CC(O)CN(S(=O)(=O)C(C)C)CC1=O (stereo not drawn),61.24
15,Cl.O=C(NCc1cccc(Cl)c1)C1=NOC2(CCNC2)C1 (stereo not drawn),-31.4
16,Cl.Cl.O=C(NCc1cncc2c1CCN(Cc1cccs1)C2)C1CC1,3.264
17,Cc1cc(N[C@H]2CCCN(Cc3ccccc3)C2)n2nc(C)cc2n1,37.52
18,COc1ccc(CN2CC[C@H]3[C@H]2CCN3C(=O)c2cnn(C)c2)cc1.O=C(O)C(F)(F)F,1.435
19,Cl.O=C(Nc1nc2c(s1)CNCC2)C1CC1,12.02
20,c1ccc(O[C@H]2C[C@@H]3CN(Cc4cnccn4)C[C@@H]3C2)cc1,-8.402
21,Cl.NCCC(=O)Nc1ccc(-c2ccccc2)cc1,3.2
22,Cc1[nH]c2ccc(C#N)cc2c1CCNc1ncnc2c1CCNCC2,7.503
23,Cn1cc(C(=O)NCc2cn3c(n2)CN(C2CCOCC2)CC3)cn1.O=C(O)C(F)(F)F,-17.41
24,CN(C)C1CCN(C(=O)c2cc(-c3ccn(C)n3)n3ccccc23)CC1.O=C(O)C(F)(F)F,44.75
25,COC(=O)N1CCN(Cc2ccccc2Cl)CC1,-12.81
26,CC(C)=CCN1C[C@H]2CC[C@@H]1CN(Cc1cc(=O)[nH]c(=O)[nH]1)C2,13.63
27,Cc1ccc(CN2C[C@@H]3CN(C(=O)c4cccn4C)C[C@@H]3C2)cc1.O=C(O)C(F)(F)F,-6.874

row,Compound,Percent Effect [%]
1,Cc1cc(C)n(CC2CCCN2Cc2ncc(C(C)(C)C)o2)n1 (stereo not drawn),52.86
2,Cc1cc(C(=O)N2CCO[C@H]3[C@H](OCCN(C)C)CC[C@@H]32)c(C)[nH]1.O=C(O)C(F)(F)F,-25.69
3,Cc1csc(Nc2cc(C3CCCCN3C)nc(C)n2)n1 (stereo not drawn),-8.179
4,Cn1cnc(S(=O)(=O)N2CC3(CCN(CC4CC4)C3)C2)c1.O=C(O)C(F)(F)F.O=C(O)C(F)(F)F,2.143
5,CN1CCN(c2nc(-c3cnn(C)c3)cs2)CC1,-2.615
6,CC(C)CN1CCC2(CCCNC2)C1=O.Cl (stereo not drawn),-13.24
7,CS(=O)(=O)N1CCCC1c1cccc(Nc2nccs2)n1 (stereo not drawn),92.85
8,O=C1CCCN1Cc1nnc2n1CCCN(C(=O)c1ccc[nH]1)C2,27.49
9,O=C(O)C(F)(F)F.O=C1CC[C@H]2[C@@H](CCN2Cc2ccco2)N1,9.652
10,Cc1cc(NC(=O)C(C)C)n(-c2nc(C)c(C)c(=O)[nH]2)n1,104.4
11,CCN(CCNS(=O)(=O)C1CCOCC1)C(=O)OC(C)(C)C,-7.011
12,Cc1cccc(CNC(=O)CC2CCN(Cc3ccccn3)CC2)n1,-18.17
13,COCCN(Cc1sccc1C)Cc1nccn1CCOC,-20.4
14,COCC1c2c(cnn2CC2CC2)CCN1Cc1ccsc1.O=C(O)C(F)(F)F.O=C(O)C(F)(F)F (stereo not drawn),-18.97
15,Cc1ccc(CN2C[C@@H]3CCN(Cc4cccnc4)C(=O)[C@H]3C2)s1.O=C(O)C(F)(F)F.O=C(O)C(F)(F)F,-19.89
16,CC(C)C(=O)Nc1ccc2c(c1)ncn2CC(=O)NCCN(C)C,-3.322
17,Cc1nnc([C@]23COC[C@H]2CN(S(=O)(=O)c2cccnc2)C3)o1.O=C(O)C(F)(F)F,48.22
18,Cc1cccc2nc(CN3CCCC3Cn3cccn3)cn12 (stereo not drawn),71.56
19,CC(C)Cc1ccc(C(=O)Cn2cnnc2[S+](C)[O-])cc1 (stereo not drawn),59.76
20,COc1c(C)cnc(CNCC(C)C)c1C,-4.994
21,O=C(CCN1CCCN(c2nccs2)CC1)Nc1ccccc1,-8.927
22,Cc1nc(C)n(CC2CCCN2Cc2cn3c(C)cccc3n2)n1 (stereo not drawn),-6.121
23,CCCN(CC1CC1)C(=O)CN1CCCC1c1cnn(C)c1 (stereo not drawn),3.305
24,CNc1cc(C2CN(Cc3csc(C)n3)CCO2)nc(C)n1 (stereo not drawn),-32.62
25,Cc1cccnc1CN1CC[C@H](Oc2cccc(F)c2)[C@@](C)(O)C1,104.4
26,COCCN1CCC(c2nc3ccc(NC4CCC4)cn3n2)CC1.O=C(O)C(F)(F)F,43.84
